# Laboratory results as given in the supplement of paper PMC8728848.
# The full list was thinned out, with the strongest signals kept by preference.
# Experiments:
# Experiment in all cases: glycan array binding signal (z-score within array); higher = stronger binding
# Details in all cases: glycan notation: IUPAC condensed, linker removed
# [1] = target: Neu5Ac(a2-3)Gal(b1-3)GlcNAc(b1-3)GalNAc
# How it was run: (§1)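 Negative Z-scores can be read as non-binding. The Z-score is calculated within each array and then averaged across arrays of one protein sequence at different concentrations or buffers and across linkers. Arrays, 3228 in all, were curated from the Consortium for Functional Glycomics database and kept only where the protein sequence was available.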
# [2] = target: Neu5Ac(a2-3)Gal(b1-4)GlcNAc(b1-3)Gal(b1-4)GlcNAc(b1-3)Gal(b1-4)GlcNAc
# How it was run: as §1
# [3] = target: Neu5Ac(a2-3)Gal(b1-4)GlcNAc(b1-6)[Gal(b1-3)]GalNAc
# How it was run: as §1
# [4] = target: Neu5Ac(a2-3)Gal(b1-4)[Fuc(a1-3)]GlcNAc(b1-3)Gal
# How it was run: as §1
# [5] = target: Neu5Ac(a2-3)Gal(b1-4)[Fuc(a1-3)]GlcNAc(b1-3)Gal(b1-4)GlcNAc
# How it was run: as §1
# [6] = target: Neu5Ac(a2-3)Gal(b1-4)[Fuc(a1-3)]GlcNAc(b1-3)GalNAc
# How it was run: as §1
# [7] = target: Neu5Ac(a2-3)Gal6S(b1-4)[Fuc(a1-3)]GlcNAc
# How it was run: as §1
# [8] = target: Neu5Ac(a2-6)Gal(b1-4)GlcNAc6S
# How it was run: as §1
# [9] = target: Neu5Ac(a2-8)Neu5Ac(a2-3)[GalNAc(b1-4)]Gal(b1-4)Glc
# How it was run: as §1
# [10] = target: Neu5Ac(a2-8)Neu5Ac(a2-8)Neu5Ac(a2-3)[GalNAc(b1-4)]Gal(b1-4)Glc
# How it was run: as §1
binder,measurement,setting,value
"RetS (Pseudomonas aeruginosa), Q9HUV7 (protein) MVRLRIAIGLLVSFLLLLLGPMSPAVADDAGVSSVPLQTTATTPSANQNWRLLRDESAQLRIADVLQRKEQFRPLAKRSFIFPASPQAVWLQVQLPAQKVPSWLWIFAPRVQYLDYYLVQDGQLVRDQHTGESRPFQERPLPSRSYLFSLPVDGKPMTLYVRMTSNHPLMAWFDQIDEAGLVGLEKPAYAFGMLLGGMLLLLMYNLIRFAYSRSASSLWLAAVHAALAVCAAANLGLVAFWLPGLKFNQSLTADLGALGAAVSLLWFACSFFRGTAESRLNRLLQGEALLILAVGAIIAFTQQLWFSWLIYLLVILSSLSVPLIAAWHWYRGYQPARLIVAGMIVFNAGFMVFLPVLFGTKQLDPGWLVLGVFSFATLAGLVLSVSLTERQRLIQQLNLQQRTSEAAHTAELQTKAEFLAKISHEIRTPMNGVLGMTELLLGTPLSAKQRDYVQTIHSAGNELLTLINEILDISKLESGQIELDEVQFDLNALIEDCLDIFRVKAEQQRIELISFTQPQVPRVIGGDPTRLRQVVLSLLDNAFKQTEEGEILLVVALDDQGETPRLRIAVQDSGHPFDAKEREALLTAELHSGDFLSASKLGSHLGLIIARQLVRLMGGEFGIQSGSSQGTTLSLTLPLDPQQLENPTADLDGPLQGARLLVVDDNETCRKVLVQQCSGWGLNVSAVSSGKEALAQLRTKAHLREYFDVVLLDQDMPGMTGMQLAAKIKEDPNLNHDILLIMLTGISNAPSKIIARNAGIKRILAKPVAGYTLKATLADELAQRGVSGVTNYLQPAKEAQAPSLPSDFRILVAEDNSISTKVIRGMLNKLNLQPDTASNGQEALSAMKATQYDLVLMDCEMPVLDGFSATEQLRAWEAHEQRPHTPVVALTAHILSEHKERARLVGMDGHMAKPVELSQLRELIAYWVGERDRRRQGDALPS",glycan array binding signal (z-score),[1],-0.17
same,glycan array binding signal (z-score),[2],0.517
same,glycan array binding signal (z-score),[3],-0.343
same,glycan array binding signal (z-score),[4],-0.075
same,glycan array binding signal (z-score),[5],1.76
same,glycan array binding signal (z-score),[6],3.56
same,glycan array binding signal (z-score),[7],-0.246
same,glycan array binding signal (z-score),[8],0.369
same,glycan array binding signal (z-score),[9],0.67
same,glycan array binding signal (z-score),[10],0.181
